Compound activity as filed in PubChem.
Shiga toxin inh: Shiga toxin inhibition | Vero cells, Shiga toxin protein synthesis inhibition reporter | inhibition, % at 38.7 µM | actives 9.2% (n = 290,000) | AID 2315; in the data active = inhibition mostly above about 28%, no sharp cut-off; inactive = mostly below about 43%; note: 0% is about no effect
FBPA Giardia inh: blocks Giardia fructose-bisphosphate aldolase activity; purified Giardia FBPA; Potency, µM (titrated, usually from 59.6 µM), for the others: at the top dose activity, negative = inhibition, hits mostly inhibitors; actives 0.71% (n = 290,000); note: potency is the fitted concentration of half-maximal effect; % is set by controls: 0 for no effect and ±100 for the full control effect; nearly all actives have a fitted effect of over 55% in size
Target sequence (A8B2U2 whole entry, looked up): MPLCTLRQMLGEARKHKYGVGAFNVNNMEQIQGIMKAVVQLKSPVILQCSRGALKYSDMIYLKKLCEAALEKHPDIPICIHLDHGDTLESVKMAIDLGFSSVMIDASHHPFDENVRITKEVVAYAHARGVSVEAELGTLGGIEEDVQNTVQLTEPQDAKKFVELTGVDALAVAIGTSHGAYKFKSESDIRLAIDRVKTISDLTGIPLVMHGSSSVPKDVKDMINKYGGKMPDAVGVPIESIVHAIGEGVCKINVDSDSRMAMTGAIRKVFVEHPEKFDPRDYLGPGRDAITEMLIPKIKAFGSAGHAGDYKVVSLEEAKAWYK
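40 nM FBPA preincubated 10 min at RT with compound (up to 57.5 uM final), then substrate plus GAPDH/TPI/NAD/arsenate coupling and diaphorase/resazurin added. Fluorescence read after 20 min at RT, 525/598 nm.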
Pf growth 48h: inhibits P. falciparum growth in the first generation, 48 h | Potency, µM (titrated, usually from 28.7 µM), inactives show top-dose activity change, negative = inhibition, actives largely listed as inhibitors | P. falciparum luciferase growth in erythrocytes, 48 h | AID 504832 | actives 5.9% (n = 310,000); note: potency is the fitted concentration of half-maximal effect; % is set by controls: 0 for no effect and ±100 for the full control effect
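Luciferase-expressing parasites in RBCs, 2% Hct / 0.1% parasitemia final; RPMI 1640 + 0.5% Albumax; 37 C, 5% CO2, one generation; luminescence read-out, lower signal = inhibition.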
NS1 inh: influenza NS1 inhibition. AID 2326. actives 0.4% (n = 270,000). Potency, µM (series often up to 46.1 µM), without a hit: at the top dose activity, positive = more growth; calls by dose curve; note: potency is the fitted concentration of half-maximal effect; actives are rising curves; nearly all actives have a fitted effect of over 50% in size
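OD600 was taken as the measure of yeast growth restored by compound in an NS1-expressing S. cerevisiae strain. Cells had been washed out of glucose medium and diluted 1:100 into galactose -URA medium, pH 6.0.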
Pf growth 96h: inhibits malaria parasite growth, 96 h; P. falciparum luciferase reporter growth, 96 h; Potency, µM (top dose mostly 28.7 µM), for the others: at the highest dose activity change, negative = inhibition, hits mostly inhibitors; actives 6.9% (n = 320,000); note: potency is the fitted concentration of half-maximal effect; % is set by controls: 0 for no effect and ±100 for the full control effect
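P. falciparum expressing integrated firefly luciferase, in erythrocytes at 2% hematocrit, 0.05% parasitemia, incubated with compounds 96 h at 37 C, 5% CO2. Growth inhibition read as loss of luminescence; two-generation exposure targets delayed-death apicoplast inhibitors.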
CHX counter: counter-screen for Shiga toxin inhibitors: cycloheximide protein synthesis inhibition; cell reporter, cycloheximide protein synthesis inhibition counterscreen; actives 12% (n = 300,000); max response, %; in the data active = max response mostly above about 13%, no sharp cut-off; inactive = mostly below about 14%; note: read at 38.3 µM for the half of the compounds with a filed dose; 0% is about no effect
Starred values were filed as active, the others as inactive; ? = inconclusive; nt = no result given; [ ] = dose if it differs, or a comment. An excerpt weighted towards active compounds, which were near 21% of everything screened. Unless noted, calls come from the whole dose curve; as a rule, active = well fitted curve in the direction sought with a large enough effect; inconclusive = small, poorly fitted or top-dose-only effect, or another doubt; inactive = no such curve, though single readings can be large; an effect the other way counts as inactive or inconclusive.

SMILES	Shiga toxin inh	FBPA Giardia inh	Pf growth 48h	NS1 inh	Pf growth 96h	CHX counter
Cc1cc(N=Nc2ccc(Cl)cc2)cc(CN2CCOCC2)c1O	-1.3	-6.7%	4.65µM*	2.0%	2.33µM*	-3.3
COc1ccc(/C=C/c2nc(N)nc(-c3ccccc3O)n2)cc1OC	3.9	-3.7%	-28.9%	12.6%	?	15.2*
CCOC(=O)c1cc(NC(=O)C2C3C=CC(O3)C2C(=O)O)cc(C(=O)OCC)c1 (stereo not given)	-7.5	-5.4%	?	-3.3%	11.7µM*	0.3
O=C(Nc1ccc([N+](=O)[O-])cc1)c1cc(Cl)sc1Cl	27.4*	nt	17.4%	-6.6%	?	16.7
O=C(C[n+]1cccc(CO)c1)Nc1nc2ccccc2s1	40.6	-6.0%	57.2%	2.1%	45.6%	33.6*
C[C@@H](NC(=O)c1ncn(Cc2ccccc2)c1C(=O)N[C@H](C)c1ccccc1)c1ccccc1	nt	nt	13.1µM*	nt	?	nt
CSc1ccccc1NC(=O)c1csc(C)c1	35.9*	8.6%	36.1%	-1.4%	10.4µM*	30.7*
COc1ccc(-c2nc3cnc(N4CCOCC4)nc3n(-c3ccc(OC)cc3)c2=O)cc1	nt	-5.6%	nt	nt	nt	nt
O=C(O)Cc1sc(Nc2ccc(F)cc2)nc1-c1cccs1	59.8*	-9.7%	59.3%	nt	76.2%	29.6*
CC(C)Oc1ccc(C2C(C(=O)c3ccco3)=C(O)C(=O)N2Cc2cccnc2)cc1 (stereo not given)	44.8*	-12.4%	38.1%	10.5%	nt	34.6*
CCOC(=O)c1cc2ccc3ccccc3c2s1	74.8*	-4.9%	401.5%	-4.8%	356.4%	47.9*
O=C(CCCSc1ccccc1)Nc1ccc(Cl)c(S(=O)(=O)N2CCOCC2)c1	nt	nt	13.1µM*	nt	10.4µM*	nt
COC(=O)c1ccc(NC(=S)NNC(=O)c2ccccc2)cc1	42.3	24.9%	17.3%	-1.7%	?	25.7*
CC1(C)CC(NC(=O)c2cccc(Cl)c2)CC(C)(C)N1	19.3	6.6%	0.0%	-1.2%	-15.3%	-1.1
CS(=O)(=O)N(CCC#N)Cc1ccco1	27.8	2.1%	12.0%	nt	-14.4%	-5.5
C[C@H]1C[C@@H]2[C@@H]([C@@H](O)C[C@@]3(C)[C@H]2CC[C@]3(O)C(=O)CO)[C@@]2(C)C=CC(=O)C=C12	nt	-1.1%[21.7 µM]	-15.6%[12.8 µM]	nt	?	nt
O=C(CN(Cc1ccccc1)S(=O)(=O)c1ccc2c(c1)OCCO2)N/N=C/c1ccc(F)cc1	-8.0	-1.2%	0.5%	24.5%	?	-1.6
CCOC(=O)c1c(NC(=O)C2C3C=CC(C3)C2C(=O)O)sc2c1CCC(C)C2 (stereo not given)	-8.1	18.8%	-1.2%	5.4%	?	-5.5
CCN1/C(=C/c2ccc3cc(C)ccc3[n+]2CC)Sc2cc(C)ccc21	-21.0	0.1%	?	nt	?	1.9
S=c1[nH]nc(-c2ccccc2)o1	29.4	?	13.8%	-44.5%	-9.5%	5.1
Cc1ccc(N=Cc2c(O)c3ccccc3oc2=O)cc1F	6.9	4.2%	12.7%	23.9%	5.2%	3.8
O=C(Nc1nc2ccccc2s1)c1ccc(Cl)s1	85.8*	-5.5%	nt	-33.5%	-55.5%	31.6*
COc1ccc(Sc2nc(-c3ccccn3)ncc2OC)cc1	24.4	-26.3%	3.29µM*	nt	3.29µM*	0.4
COc1ccccc1Nc1ncnc2ccccc12	35.0	0.9%	39.7%	-10.5%	9.0%	16.6*
COc1cccc(OCC(O)CNC(=O)c2oc3ccc(C)cc3c2C)c1 (stereo not given)	-6.7	-6.7%	-4.2%	-38.7%	?	-1.8
SMILES	Shiga toxin inh	FBPA Giardia inh	Pf growth 48h	NS1 inh	Pf growth 96h	CHX counter
COc1ccc(NC(=O)c2cc(S(=O)(=O)N3CCc4ccccc43)cn2C)cc1OC	-6.5	0.4%	8.4%	6.0%	26.7%	-4.5
Cc1ccc(C(=O)N2CCN(S(=O)(=O)c3sc(C(=O)O)c(C)c3C(=O)O)CC2)s1	nt	nt	-16.7%	nt	27.2%	nt
CC1Cc2ccccc2N1C(=O)CN1C(=O)NC2(CCCCC2)C1=O (stereo not given)	nt	nt	-10.4%	nt	-23.7%	nt
COC(=O)CCCN=C1SCCN1Cc1ccccc1	25.9	9.0%	16.1%	7.3%	36.8%	6.6
Fc1cccc(CSc2nnc3c(n2)[nH]c2ccccc23)c1	44.3	3.0%	?	-4.1%	?	19.3*
Nc1ccc2c(c1)N=[N+]([O-])c1cc(N)ccc1C2	-2.3	-7.3%	1.6%	?	36.8%	-0.7
COc1ccc(NC(=O)CSc2cn[nH]n2)cc1OC	-17.0	-5.1%	19.0%	15.7%	?	-2.9
Nc1nnc(SCC(=O)OCC(=O)c2ccccc2Br)s1	2.2	-9.3%	-4.0%	nt	24.5%	-4.1
O=C(CSc1ncccn1)N/N=C/c1cccc([N+](=O)[O-])c1	-5.1	-0.9%	8.2%	0.2%	-12.6%	-3.5
CCN(CC)CCCNC(=O)c1nn2c(C(F)(F)F)cc(-c3ccccc3)nc2c1Cl	-28.3	7.1%	0.0%	2.9%	?	-4.5
Nc1ccc(-c2nc3ccc(C(=O)O)cc3s2)cc1	-19.7	-14.7%	-54.8%	0.3%	30.8%	-8.1
O=C(c1ccc(COc2ccccc2Br)cc1)N1CCCCC1	49.5*	1.1%	nt	-80.7%	61.6%	34.4*
CCOc1cc(S(=O)(=O)NCCCN2CCOCC2)c(C)cc1C	17.2	nt	-6.9%	2.7%	2.1%	-4.0
CCCCNC(=O)CSc1nnc(NC(C)=O)s1	51.6	0.3%	-1.0%	-0.6%	15.4%	-1.5
CCCCSc1nsc(NC(C)=O)n1	171.4*	-1.7%	71.3%	-6.7%	?	43.1*
CCC1(c2ccccc2)NC(=O)N(CC(=O)Nc2cc(S(=O)(=O)N3CCCCCC3)ccc2OC)C1=O (stereo not given)	nt	nt	9.28µM*	nt	7.38µM*	nt
Cc1cc(C)n(CC(=O)NNC(=O)CC(C)c2ccccc2)n1 (stereo not given)	nt	nt	0.8%	nt	-2.8%	nt
c1csc(-c2ncc3ccccn23)c1	68.0*	-10.7%	32.0%	-0.6%	?	40.4*
CSc1ccc(CN2CCN(Cc3ccccc3)C(CCO)C2)cc1 (stereo not given)	14.3	4.1%	-7.5%	0.3%	11.7µM*	-3.0
COc1ccc(S(=O)(=O)N(C)C)cc1NC(C)C(=O)Nc1cccc(C#N)c1 (stereo not given)	7.6	1.0%	2.94µM*	nt	?	-2.1
CCN(C(=O)CN1C(=O)S/C(=C\c2ccc(F)cc2)C1=O)C1CCS(=O)(=O)C1 (stereo not given)	26.8	5.7%	?	-79.2%	3.1%	11.5
